The panel holds about 83,000 compounds, 20% with a hit somewhere; the sample as a whole holds those more often.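 Single-concentration screen, 48 h exposure, 96-well plates. Endpoint: percent growth. Below 10 = active.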 Active and inactive are the calls of the source.

The first experiment deals with NCI-H23 lung. Nature of the experiment: NCI-60 one-dose screen, 48 h (100 = growth as untreated, 0 = no growth, -100 = all killed). The conditions noted are these: 10 µM.
Take `O=C(N=Nc1c(O)[nH]c2ccc(Br)cc12)c1ccc2nc(-c3ccccc3)[nH]c2c1`: the growth is -66.1% (active).

Turning to `CS(=O)(=O)Nc1ccc(-c2ccc3c(c2)ncn3-c2ccc(NC(=O)Nc3ccc(Br)cc3)cc2)cc1`, the growth was 3.9% (active).

Turning to `COC1=C[C@@]23CCC(=O)N2CCc2cc4c(cc2[C@H]3[C@H]1OC(=O)C(C)(C)O)OCO4`, the growth is 95.6% (inactive). The same measure, in the same setting: then `Cc1cc(C)nc(/N=C(\N)Nc2ccc(S(=O)(=O)Nc3nc(C)cc(C)n3)cc2)n1`, with 104% (inactive). The same measure, in the same setting: then `CC(=O)NS(=O)(=O)c1ccc(NC(=O)CSC2=NC(c3ccccc3)C(C(C)=O)=C(C)N2)cc1` (centres undefined), with 97.5% (inactive); and `COc1cc2c3c(n(CCCNCCO)c(=O)c2cc1OC)-c1nc2c(cc1C3=O)OCO2`, with -45% (active); and `C/C(=C\CC/C=C(\C)CC/C=C(\C)CC[C@@H](O)C(C)(C)O)CC/C=C(\C)CC[C@@H](O)C(C)(C)O`, with 31.8% (inactive). Same read-out and setting: then `C=CC(=O)Nc1nc(-c2cccc(NS(=O)(=O)c3cccc4c(N(C)C)cccc34)c2)cs1`, with -3.14% (active). Take `O=C(Nc1ccc(Cl)c(C(F)(F)F)c1)c1cncc(C#Cc2cnc3ccc(N4CCOCC4)nn23)c1`: the growth is -18.7% (active).

As to `O=C(c1ccccc1)n1ccc(-c2cc3cc(Br)ccc3oc2=O)n1`, the growth is 19% (inactive). Take `Clc1ccc(/C=N/Nc2ncnc3sc4c(c23)CCN(Cc2ccccc2)C4)cc1`: the growth is 13.9% (inactive).

With `Nc1cc(-c2cccc(C(=O)NCc3ccc4c(c3)OCO4)c2)ccn1`, the growth was 88% (inactive).

The test system of the next experiment is NCI-H226 lung. Described as above. The conditions noted are these: 10 µM.
For the molecule `COC(=O)CC1CC1C1Cc2c(nc(N(C)S(C)(=O)=O)nc2C(C)C)-c2ccc(F)cc21` (centres undefined), the growth was 78.8% (inactive). Same read-out and setting: the result for `CN1CCN(c2ccc(Nc3nc(N4CCN(S(=O)(=O)c5ccc(Cl)cc5)CC4)c4sccc4n3)cc2)CC1` reads -22.2% (active); that for `Cc1ccc(-c2ccc(SCC(=O)Nc3ccc(Cl)c(C(F)(F)F)c3)nn2)cc1`, 65.6% (inactive). The same measure, in the same setting: then `Oc1ccc(/C=C2\CCCc3cc4ccc(O)cc4[o+]c32)c(O)c1`, with 77.6% (inactive). The same measure, in the same setting: then `O=C(Nc1ccc(F)c(Cl)c1)c1cc(-c2ccc(F)cc2F)ccc1O`, with -23.4% (active); and `CCN1CCN(c2ccc(NC(=O)Nc3ccc4c(c3F)CCN4c3ccnc(C(=O)NC)c3)cc2C(F)(F)F)CC1`, with 95% (inactive). With `O=C(CS(=O)(=O)c1oc(-c2ccc(Cl)cc2)nc1S(=O)(=O)c1ccccc1)N1CCCC1`, the growth was 71.9% (inactive).

For the molecule `C=C(C)[C@@H]1CC[C@]2(C)[C@H](CC=C3[C@@H]4CC(C)(C)CC[C@]4(C(=O)N4CCOCC4)CC[C@]32C)[C@@]1(C)CCCN`, the growth is -80.5% (active).

On to `COc1ccccc1C(=O)NNC(=O)CSc1nc2c(c(=O)[nH]1)CCCC2`, for which the growth was 83.6% (inactive). Take `Cc1ccc(/C(N)=N/c2sc(-c3ccccc3)nc2-c2ccccc2)cc1`: the growth is 94.3% (inactive).

With `O=C(COc1ccc(NC(=O)Nc2ccc(Cl)cc2)cc1)N=Nc1c(O)[nH]c2ccc([N+](=O)[O-])cc12`, the growth was 22.4% (inactive). The same measure, in the same setting: then `COc1cc(/C=C/C(=O)c2cc(OC)c(OC)c(OC)c2)ccc1Oc1nc(Nc2ccc(F)cc2)nc(N(C)C)n1`, with 17.9% (inactive); and `Cc1ccc(CSc2nc(-c3ccc(F)cc3)c(C#N)c(=O)[nH]2)cc1`, with 99.1% (inactive). As for `CCCn1c(O)c(N=Nc2nc(-c3cc4ccccc4oc3=O)cs2)c2cc(Br)ccc21`, the growth was 93.9% (inactive). The same measure, in the same setting: then `CN1CCN(Cc2ccc(NC(=O)c3cncc(C#Cc4cnc5ccc(N[C@@H]6CCOC6)nn45)c3)cc2C(F)(F)F)CC1`, with -94.9% (active); and `c1ccc(C(=C(c2ccc(OCCN3CCCCC3)cc2)c2ccc(OCCN3CCCCC3)cc2)C2CCCC2)cc1`, with -15.5% (active); and `Cc1ccc(-c2cc(C(=O)N=Nc3c(O)[nH]c4ccccc34)c3ccccc3n2)cc1`, with 47% (inactive).

Take `N#Cc1c(NC(=O)c2ccc(C(F)(F)F)cc2)sc2c1CCC(=O)C2`: the growth is -21.2% (active).

For `CCOC(=O)C1NN(c2ccc(S(N)(=O)=O)cc2)c2nc3nc(-c4cccs4)cc(-c4cccs4)c3c(=O)n21` (centres undefined), the growth is 5.85% (active). On the same count and under the same terms, then `Cc1ccc(-c2cc(C(=O)N=Nc3c(O)[nH]c4ccc(Br)cc34)c3ccccc3n2)cc1`, with 65.3% (inactive); and `CC1(c2ccccc2)NC(=O)N(CC(=O)Nc2ccc(C(=O)/C=C/c3ccc(Cl)cc3)cc2)C1=O` (centres undefined), with -0.196% (active). Same read-out and setting: the result for `O=C(N/N=C/c1ccc(-c2cccc([N+](=O)[O-])c2)o1)c1[nH]c2ccc(Br)cc2c1-c1ccccc1` reads 16.2% (inactive); that for `CN(C)c1ccc(/C=C/c2nc3ccccc3c(=O)n2CC(=O)Nc2ccc(Cl)cc2)cc1`, 2.45% (active); that for `CCCSc1nc(NC2CC2)c(C#N)c(-c2ccc(OC)cc2)n1`, 99.4% (inactive).

Take `C=C1CCC2C3(C)COC(c4c(F)cccc4F)OC3CCC2(C)C1CC(O)C1=CCOC1=O` (centres undefined): the growth was 79.3% (inactive). On the same count and under the same terms, the result for `O=C(N=Nc1c(O)[nH]c2ccc(Br)cc12)c1ccc2nc(-c3ccccc3)[nH]c2c1` reads -47.9% (active). Same read-out and setting: the result for `CS(=O)(=O)Nc1ccc(-c2ccc3c(c2)ncn3-c2ccc(NC(=O)Nc3ccc(Br)cc3)cc2)cc1` reads 9.71% (active); that for `COC1=C[C@@]23CCC(=O)N2CCc2cc4c(cc2[C@H]3[C@H]1OC(=O)C(C)(C)O)OCO4`, 93.2% (inactive); that for `Cc1cc(C)nc(/N=C(\N)Nc2ccc(S(=O)(=O)Nc3nc(C)cc(C)n3)cc2)n1`, 102% (inactive). Consider `CC(=O)NS(=O)(=O)c1ccc(NC(=O)CSC2=NC(c3ccccc3)C(C(C)=O)=C(C)N2)cc1` (centres undefined), for which the growth is 109% (inactive).

For the molecule `COc1cc2c3c(n(CCCNCCO)c(=O)c2cc1OC)-c1nc2c(cc1C3=O)OCO2`, the growth is -88.5% (active).

Regarding `C/C(=C\CC/C=C(\C)CC/C=C(\C)CC[C@@H](O)C(C)(C)O)CC/C=C(\C)CC[C@@H](O)C(C)(C)O`, the growth was 38.8% (inactive).

For the molecule `C=CC(=O)Nc1nc(-c2cccc(NS(=O)(=O)c3cccc4c(N(C)C)cccc34)c2)cs1`, the growth is 6.89% (active). On the same count and under the same terms, the result for `O=C(Nc1ccc(Cl)c(C(F)(F)F)c1)c1cncc(C#Cc2cnc3ccc(N4CCOCC4)nn23)c1` reads -32.8% (active); that for `O=C(c1ccccc1)n1ccc(-c2cc3cc(Br)ccc3oc2=O)n1`, 27.5% (inactive). With `Clc1ccc(/C=N/Nc2ncnc3sc4c(c23)CCN(Cc2ccccc2)C4)cc1`, the growth is -54.2% (active). With `Nc1cc(-c2cccc(C(=O)NCc3ccc4c(c3)OCO4)c2)ccn1`, the growth was 87.3% (inactive).

The values are drawn from PubChem BioAssay (NCI).
